In PubChem BioAssay (NCATS):
Results filed as inconclusive are left out. Activity calls are given as the source filed them. Calls follow the shape of the dose curve; as a rule, active = well fitted inhibition curve with a large enough effect; inconclusive = small, poorly fitted or top-dose-only effect; inactive = flat fitted curve, though single readings scatter.

What was measured:
Experiment in all cases: qHTS profiling for inhibitors of Plasmodium falciparum proliferation (AID 504749); also: nearly all actives have a fitted effect of over 60% in size
Settings in all cases: P. falciparum in erythrocytes, SYBR Green DNA, 72 h; series mostly up to 28.7 µM
[1] = system: CP194
Summary of the method: (§1)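 Parasite proliferation within erythrocytes, 72 h exposure. Endpoint: SYBR Green I fluorescence after overnight lysis at room temperature. Controls: 0.29 uM artemisinin, DMSO.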

[2] = system: CP201
Summary of the method: as §1

[3] = system: CP203
Summary of the method: as §1

[4] = system: CP211
Summary of the method: as §1

[5] = system: CP215
Summary of the method: as §1

[6] = system: CP217
Summary of the method: as §1

[7] = system: CP237
Summary of the method: as §1

[8] = system: CP238
Summary of the method: as §1

[9] = system: CP250
Summary of the method: as §1

[10] = system: CP252
Summary of the method: as §1

[11] = system: CP256
Summary of the method: as §1

[12] = system: CP260
Summary of the method: as §1

[13] = system: CP262
Summary of the method: as §1

[14] = system: CP265
Summary of the method: as §1

[15] = system: CP268
Summary of the method: as §1

[16] = system: CP269
Summary of the method: as §1

[17] = system: CP286
Summary of the method: as §1

[18] = system: CP291
Summary of the method: as §1

[19] = system: CP247
Summary of the method: as §1

[20] = system: CP266
Summary of the method: as §1

Measured: Potency

CCC1(CC)C(=O)C=CNC1=O
not listed: [19] | [20]
inactive: all other assays above

C=C(C)[C@H]1CN[C@H](C(=O)O)[C@H]1CC(=O)O
not listed: [5] | [15] | [20]
inactive: all other assays above

CC(C)c1cccc(C(C)C)c1O
not listed: [3] | [4] | [15] | [16] | [18]
inactive: all other assays above
